Assay in all cases: DAPPL (digital affinity profiling via proximity ligation, sequencing); 10 mM Tris-HCl pH 7.5, 50 mM NaCl, 1 mM DTT, 4% glycerol, room temperature, 30 min; GST-TFs on glutathione beads, 16-mer random dsDNA library, 0.1% formaldehyde crosslink after washing; high values mean tight binding
The target of one assay is T1, FEV (Homo sapiens, UniProt Q99581 1-238).
T1 sequence: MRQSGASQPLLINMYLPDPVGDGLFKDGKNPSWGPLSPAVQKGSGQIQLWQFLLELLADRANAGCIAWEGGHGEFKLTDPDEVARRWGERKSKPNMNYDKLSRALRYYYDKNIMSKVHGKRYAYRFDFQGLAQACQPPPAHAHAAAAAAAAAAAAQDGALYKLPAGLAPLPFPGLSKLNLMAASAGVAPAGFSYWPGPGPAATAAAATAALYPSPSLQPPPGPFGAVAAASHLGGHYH
The conditions noted are these: protein: recombinant; tags: N-terminal GST; dsDNA, one strand shown. Put shortly:
(§1)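 Human transcription factors fused to GST were expressed in yeast, captured on glutathione beads, given DNA barcodes and pooled with a GST-only negative control. Pools were incubated with 200 nmole of a 16-mer random double-stranded DNA library in Tris/NaCl/DTT/glycerol buffer at room temperature for 30 min. They were then washed, crosslinked with 0.1% formaldehyde, proximity-ligated (BsaI/T4 ligase, 1 h, 37 °C), PCR-amplified and sequenced on an Illumina NextSeq500. Binding signal is each 6-mer's read frequency for a factor divided by its frequency for the GST control.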

A further assay addresses ETV5 (Homo sapiens, UniProt P41161 1-510). Conditions: protein: recombinant; tags: N-terminal GST; dsDNA, one strand shown. Put shortly: as §1
In a further assay the target is HSF1 (Homo sapiens, UniProt Q00613 1-529). The conditions noted are these: protein: recombinant; tags: N-terminal GST; chain copies: 3; dsDNA, one strand shown. Summed up:
as §1

In another assay the target is T2, SPIC (Homo sapiens, UniProt Q8N5J4 1-248).
T2 sequence: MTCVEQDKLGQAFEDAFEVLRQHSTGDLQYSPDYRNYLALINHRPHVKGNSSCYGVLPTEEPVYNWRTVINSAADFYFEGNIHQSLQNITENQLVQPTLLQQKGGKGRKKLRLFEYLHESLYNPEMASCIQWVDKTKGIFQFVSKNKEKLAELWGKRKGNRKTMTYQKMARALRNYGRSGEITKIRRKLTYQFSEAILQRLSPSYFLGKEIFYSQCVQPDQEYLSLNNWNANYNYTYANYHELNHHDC
The conditions noted are these: protein: recombinant; tags: N-terminal GST; dsDNA, one strand shown. Put shortly:
as §1

The target of the next assay is ELF4 (Homo sapiens, UniProt Q99607 1-663). Conditions: protein: recombinant; tags: N-terminal GST; dsDNA, one strand shown. Summed up: as §1
ELF4, sequence (Q99607 whole entry): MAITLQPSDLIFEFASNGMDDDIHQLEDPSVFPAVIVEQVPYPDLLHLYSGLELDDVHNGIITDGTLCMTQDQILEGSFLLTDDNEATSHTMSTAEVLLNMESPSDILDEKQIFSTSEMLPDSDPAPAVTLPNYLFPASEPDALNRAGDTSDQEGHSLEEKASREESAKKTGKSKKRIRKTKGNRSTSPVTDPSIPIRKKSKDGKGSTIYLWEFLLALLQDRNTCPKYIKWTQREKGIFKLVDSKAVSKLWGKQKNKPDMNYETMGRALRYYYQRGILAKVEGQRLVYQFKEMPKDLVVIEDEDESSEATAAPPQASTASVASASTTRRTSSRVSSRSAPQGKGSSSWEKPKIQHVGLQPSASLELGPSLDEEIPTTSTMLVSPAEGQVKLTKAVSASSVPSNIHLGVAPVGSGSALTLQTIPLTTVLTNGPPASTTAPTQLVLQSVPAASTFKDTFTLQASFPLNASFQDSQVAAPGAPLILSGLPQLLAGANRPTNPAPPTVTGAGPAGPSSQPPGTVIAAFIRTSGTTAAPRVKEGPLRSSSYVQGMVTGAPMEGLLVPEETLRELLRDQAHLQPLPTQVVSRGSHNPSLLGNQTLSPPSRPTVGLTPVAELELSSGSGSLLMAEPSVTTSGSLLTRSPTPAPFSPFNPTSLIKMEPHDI
A further assay addresses T3, ELK4 (Homo sapiens, UniProt P28324-2 1-405).
T3 sequence: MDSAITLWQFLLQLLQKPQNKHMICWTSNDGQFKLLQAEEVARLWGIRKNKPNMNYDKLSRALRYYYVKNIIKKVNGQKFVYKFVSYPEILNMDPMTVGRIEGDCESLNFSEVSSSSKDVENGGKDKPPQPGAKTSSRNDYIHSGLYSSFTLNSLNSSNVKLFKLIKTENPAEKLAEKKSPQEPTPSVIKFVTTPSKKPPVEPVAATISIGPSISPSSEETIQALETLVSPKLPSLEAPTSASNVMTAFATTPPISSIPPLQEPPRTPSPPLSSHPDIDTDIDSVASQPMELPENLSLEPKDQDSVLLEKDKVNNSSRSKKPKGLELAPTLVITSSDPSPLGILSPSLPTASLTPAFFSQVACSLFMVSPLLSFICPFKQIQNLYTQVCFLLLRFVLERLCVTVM
The conditions noted are these: protein: recombinant; tags: N-terminal GST; dsDNA, one strand shown. Put shortly:
as §1

The target of a further assay is T4, ETV2 (Homo sapiens, UniProt O00321 1-342).
T4 sequence: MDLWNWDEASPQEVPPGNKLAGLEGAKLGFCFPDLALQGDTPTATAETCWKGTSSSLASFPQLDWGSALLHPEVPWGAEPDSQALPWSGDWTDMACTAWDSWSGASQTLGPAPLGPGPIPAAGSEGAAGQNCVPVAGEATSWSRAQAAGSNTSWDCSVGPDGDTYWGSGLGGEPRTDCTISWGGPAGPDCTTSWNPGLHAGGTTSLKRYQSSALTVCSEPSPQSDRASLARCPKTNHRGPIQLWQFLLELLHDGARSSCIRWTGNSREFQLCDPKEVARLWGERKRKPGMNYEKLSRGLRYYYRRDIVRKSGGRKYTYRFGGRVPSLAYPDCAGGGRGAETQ
Conditions: protein: recombinant; tags: N-terminal GST; dsDNA, one strand shown. Put shortly: as §1

A further assay has as its target T5, ELF3 (Homo sapiens, UniProt P78545 1-371).
T5 sequence: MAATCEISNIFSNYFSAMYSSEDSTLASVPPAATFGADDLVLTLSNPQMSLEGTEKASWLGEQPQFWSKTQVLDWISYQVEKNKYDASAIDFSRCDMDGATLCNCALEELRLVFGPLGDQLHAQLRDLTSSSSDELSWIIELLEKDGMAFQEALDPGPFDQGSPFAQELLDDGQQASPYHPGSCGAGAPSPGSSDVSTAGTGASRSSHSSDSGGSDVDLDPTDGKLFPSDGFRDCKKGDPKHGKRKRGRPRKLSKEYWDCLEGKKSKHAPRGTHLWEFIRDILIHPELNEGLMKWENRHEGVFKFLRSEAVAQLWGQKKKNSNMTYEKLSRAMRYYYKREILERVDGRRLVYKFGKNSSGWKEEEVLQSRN
The conditions noted are these: protein: recombinant; tags: N-terminal GST; dsDNA, one strand shown. Put shortly: as §1

The target of the next assay is CRX (Homo sapiens, UniProt O43186 1-299). The conditions noted are these: protein: recombinant; tags: N-terminal GST; dsDNA, one strand shown. Put shortly:
as §1

The target in a further assay is ETV1 (Homo sapiens, UniProt P50549 1-477). Conditions: protein: recombinant; tags: N-terminal GST; dsDNA, one strand shown. Put shortly: as §1
ETV1, sequence (P50549 whole entry): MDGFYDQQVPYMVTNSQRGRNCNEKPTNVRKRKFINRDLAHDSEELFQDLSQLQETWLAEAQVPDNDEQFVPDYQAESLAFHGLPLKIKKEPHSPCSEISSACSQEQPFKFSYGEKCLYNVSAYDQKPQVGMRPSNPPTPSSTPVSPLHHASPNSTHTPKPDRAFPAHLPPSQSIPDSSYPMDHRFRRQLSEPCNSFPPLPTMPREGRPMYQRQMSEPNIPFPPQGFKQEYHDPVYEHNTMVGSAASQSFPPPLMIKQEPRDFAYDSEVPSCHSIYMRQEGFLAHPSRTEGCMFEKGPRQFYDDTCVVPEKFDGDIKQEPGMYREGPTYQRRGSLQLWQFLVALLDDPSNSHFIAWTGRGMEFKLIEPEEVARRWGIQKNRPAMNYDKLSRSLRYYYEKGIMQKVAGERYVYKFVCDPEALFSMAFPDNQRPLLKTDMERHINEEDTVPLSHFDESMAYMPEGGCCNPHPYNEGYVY
In a further assay the target is T6, ERF (Homo sapiens, UniProt P50548 1-548).
T6 sequence: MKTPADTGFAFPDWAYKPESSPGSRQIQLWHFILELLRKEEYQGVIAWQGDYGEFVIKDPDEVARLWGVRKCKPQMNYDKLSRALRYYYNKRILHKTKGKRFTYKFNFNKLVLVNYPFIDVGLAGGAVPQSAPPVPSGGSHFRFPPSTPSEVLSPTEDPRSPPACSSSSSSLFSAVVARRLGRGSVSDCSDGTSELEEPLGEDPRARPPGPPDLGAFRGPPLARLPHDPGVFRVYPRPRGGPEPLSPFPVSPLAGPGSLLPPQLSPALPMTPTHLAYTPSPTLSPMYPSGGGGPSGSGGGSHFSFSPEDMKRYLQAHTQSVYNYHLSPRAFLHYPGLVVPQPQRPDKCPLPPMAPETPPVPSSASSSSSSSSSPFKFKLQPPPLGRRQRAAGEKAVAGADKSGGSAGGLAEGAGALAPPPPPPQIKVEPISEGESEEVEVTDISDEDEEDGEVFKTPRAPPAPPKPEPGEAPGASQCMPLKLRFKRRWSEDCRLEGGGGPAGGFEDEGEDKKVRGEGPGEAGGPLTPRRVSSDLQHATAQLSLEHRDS
The conditions noted are these: protein: recombinant; tags: N-terminal GST; dsDNA, one strand shown. Summed up:
as §1

The target of the next assay is T7, ETV3L (Homo sapiens, UniProt Q6ZN32 1-361).
T7 sequence: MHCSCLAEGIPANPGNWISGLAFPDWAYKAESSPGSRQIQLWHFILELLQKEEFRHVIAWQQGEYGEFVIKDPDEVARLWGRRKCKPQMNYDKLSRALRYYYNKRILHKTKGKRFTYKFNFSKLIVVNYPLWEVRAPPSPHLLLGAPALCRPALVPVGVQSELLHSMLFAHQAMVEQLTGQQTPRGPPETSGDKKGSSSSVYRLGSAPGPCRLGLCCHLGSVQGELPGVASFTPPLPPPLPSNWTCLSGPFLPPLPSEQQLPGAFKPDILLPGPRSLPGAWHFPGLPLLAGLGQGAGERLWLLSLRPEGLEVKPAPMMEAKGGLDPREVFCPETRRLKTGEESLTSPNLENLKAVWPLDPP
Conditions: protein: recombinant; tags: N-terminal GST; dsDNA, one strand shown. Summed up: as §1

The next assay concerns the target T8, ETS2 (Homo sapiens, UniProt P15036 1-469).
T8 sequence: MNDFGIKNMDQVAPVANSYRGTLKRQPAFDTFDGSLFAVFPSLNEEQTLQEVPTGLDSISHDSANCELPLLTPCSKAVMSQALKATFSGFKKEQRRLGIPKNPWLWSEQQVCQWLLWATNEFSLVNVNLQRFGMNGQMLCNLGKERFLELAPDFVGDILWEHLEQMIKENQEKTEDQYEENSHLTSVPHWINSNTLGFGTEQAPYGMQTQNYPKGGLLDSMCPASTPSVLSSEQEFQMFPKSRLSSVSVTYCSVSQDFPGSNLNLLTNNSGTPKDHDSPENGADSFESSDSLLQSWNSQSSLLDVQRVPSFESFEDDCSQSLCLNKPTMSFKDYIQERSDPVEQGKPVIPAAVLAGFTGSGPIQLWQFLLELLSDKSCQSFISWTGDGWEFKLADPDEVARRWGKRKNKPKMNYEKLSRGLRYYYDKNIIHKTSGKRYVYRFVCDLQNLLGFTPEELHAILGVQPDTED
Conditions: protein: recombinant; tags: N-terminal GST; dsDNA, one strand shown. Put shortly: as §1

The next assay addresses T9, SPDEF (Homo sapiens, UniProt O95238 1-335).
T9 sequence: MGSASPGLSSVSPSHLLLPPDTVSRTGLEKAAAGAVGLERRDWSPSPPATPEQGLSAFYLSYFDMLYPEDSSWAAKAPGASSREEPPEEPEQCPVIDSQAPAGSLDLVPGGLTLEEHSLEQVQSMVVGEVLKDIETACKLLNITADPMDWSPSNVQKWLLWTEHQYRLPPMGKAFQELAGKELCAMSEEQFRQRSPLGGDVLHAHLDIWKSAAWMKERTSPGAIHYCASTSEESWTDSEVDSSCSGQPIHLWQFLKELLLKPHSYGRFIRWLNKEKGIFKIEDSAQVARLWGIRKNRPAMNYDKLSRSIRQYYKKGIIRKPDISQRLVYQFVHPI
Conditions: protein: recombinant; tags: N-terminal GST; dsDNA, one strand shown. Summed up:
as §1

A further assay concerns the target T10, ETV7 (Homo sapiens, UniProt Q9Y603 1-341).
T10 sequence: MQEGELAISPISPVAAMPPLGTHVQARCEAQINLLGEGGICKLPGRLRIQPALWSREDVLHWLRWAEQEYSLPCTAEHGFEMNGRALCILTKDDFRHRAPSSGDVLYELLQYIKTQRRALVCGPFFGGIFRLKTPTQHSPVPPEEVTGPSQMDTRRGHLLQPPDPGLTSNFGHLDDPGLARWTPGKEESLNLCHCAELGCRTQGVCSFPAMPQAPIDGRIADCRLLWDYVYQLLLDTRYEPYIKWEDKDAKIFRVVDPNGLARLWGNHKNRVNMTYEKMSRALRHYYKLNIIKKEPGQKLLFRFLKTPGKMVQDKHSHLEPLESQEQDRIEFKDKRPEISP
Conditions: protein: recombinant; tags: N-terminal GST; dsDNA, one strand shown. Summed up: as §1

A further assay concerns the target T11, ELF5 (Homo sapiens, UniProt Q9UKW6-2 1-255).
T11 sequence: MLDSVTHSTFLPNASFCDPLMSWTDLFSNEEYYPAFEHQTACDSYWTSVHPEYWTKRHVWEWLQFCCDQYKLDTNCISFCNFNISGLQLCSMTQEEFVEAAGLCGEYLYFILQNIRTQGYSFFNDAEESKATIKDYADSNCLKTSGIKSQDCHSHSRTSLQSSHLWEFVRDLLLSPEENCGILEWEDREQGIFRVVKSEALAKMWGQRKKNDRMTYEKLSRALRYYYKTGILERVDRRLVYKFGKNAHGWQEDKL
The conditions noted are these: protein: recombinant; tags: N-terminal GST; dsDNA, one strand shown. Put shortly: as §1

A further assay deals with T12, ETV3 (Homo sapiens, UniProt P41162-2 1-143).
T12 sequence: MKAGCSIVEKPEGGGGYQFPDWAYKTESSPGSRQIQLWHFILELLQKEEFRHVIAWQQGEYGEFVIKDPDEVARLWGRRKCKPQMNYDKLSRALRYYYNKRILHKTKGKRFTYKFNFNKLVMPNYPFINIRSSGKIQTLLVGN
Conditions: protein: recombinant; tags: N-terminal GST; dsDNA, one strand shown. Summed up:
as §1

For the next assay, the target named is ETV6 (Homo sapiens, UniProt P41212 1-452). The conditions noted are these: protein: recombinant; tags: N-terminal GST; dsDNA, one strand shown. Put shortly: as §1
ETV6, sequence (P41212 whole entry): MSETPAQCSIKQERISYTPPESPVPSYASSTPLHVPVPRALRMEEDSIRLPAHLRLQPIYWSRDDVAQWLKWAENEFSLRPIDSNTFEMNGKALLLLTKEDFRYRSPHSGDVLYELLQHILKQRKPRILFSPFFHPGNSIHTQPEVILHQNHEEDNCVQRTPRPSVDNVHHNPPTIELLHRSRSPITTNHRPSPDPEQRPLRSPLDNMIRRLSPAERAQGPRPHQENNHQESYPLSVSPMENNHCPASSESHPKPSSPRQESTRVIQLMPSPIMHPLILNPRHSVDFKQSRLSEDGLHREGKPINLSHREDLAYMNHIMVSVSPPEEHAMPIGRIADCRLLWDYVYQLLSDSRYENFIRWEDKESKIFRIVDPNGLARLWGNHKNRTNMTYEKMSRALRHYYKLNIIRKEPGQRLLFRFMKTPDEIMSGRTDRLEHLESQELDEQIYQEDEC

CRX, sequence (O43186 whole entry): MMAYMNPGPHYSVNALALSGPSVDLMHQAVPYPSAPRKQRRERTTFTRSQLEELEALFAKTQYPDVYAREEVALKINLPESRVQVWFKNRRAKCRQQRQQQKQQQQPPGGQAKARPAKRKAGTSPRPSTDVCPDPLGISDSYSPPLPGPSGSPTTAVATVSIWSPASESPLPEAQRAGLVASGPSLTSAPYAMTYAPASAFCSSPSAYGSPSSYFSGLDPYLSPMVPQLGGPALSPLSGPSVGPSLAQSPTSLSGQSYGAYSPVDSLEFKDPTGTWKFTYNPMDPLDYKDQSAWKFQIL
ETV5, sequence (P41161 whole entry): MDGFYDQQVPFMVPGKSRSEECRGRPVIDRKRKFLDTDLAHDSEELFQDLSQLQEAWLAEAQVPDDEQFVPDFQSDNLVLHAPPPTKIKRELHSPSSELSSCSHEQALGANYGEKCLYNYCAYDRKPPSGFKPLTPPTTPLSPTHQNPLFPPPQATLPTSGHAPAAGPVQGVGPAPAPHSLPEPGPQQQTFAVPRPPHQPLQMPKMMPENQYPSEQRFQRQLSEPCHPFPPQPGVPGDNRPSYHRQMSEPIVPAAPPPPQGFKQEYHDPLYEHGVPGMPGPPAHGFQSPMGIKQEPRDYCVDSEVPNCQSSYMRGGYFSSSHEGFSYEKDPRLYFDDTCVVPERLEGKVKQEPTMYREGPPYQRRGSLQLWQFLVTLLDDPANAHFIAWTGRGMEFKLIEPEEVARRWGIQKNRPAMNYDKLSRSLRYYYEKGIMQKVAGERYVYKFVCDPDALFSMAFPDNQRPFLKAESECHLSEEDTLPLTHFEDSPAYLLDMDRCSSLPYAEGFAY
HSF1, sequence (Q00613 whole entry): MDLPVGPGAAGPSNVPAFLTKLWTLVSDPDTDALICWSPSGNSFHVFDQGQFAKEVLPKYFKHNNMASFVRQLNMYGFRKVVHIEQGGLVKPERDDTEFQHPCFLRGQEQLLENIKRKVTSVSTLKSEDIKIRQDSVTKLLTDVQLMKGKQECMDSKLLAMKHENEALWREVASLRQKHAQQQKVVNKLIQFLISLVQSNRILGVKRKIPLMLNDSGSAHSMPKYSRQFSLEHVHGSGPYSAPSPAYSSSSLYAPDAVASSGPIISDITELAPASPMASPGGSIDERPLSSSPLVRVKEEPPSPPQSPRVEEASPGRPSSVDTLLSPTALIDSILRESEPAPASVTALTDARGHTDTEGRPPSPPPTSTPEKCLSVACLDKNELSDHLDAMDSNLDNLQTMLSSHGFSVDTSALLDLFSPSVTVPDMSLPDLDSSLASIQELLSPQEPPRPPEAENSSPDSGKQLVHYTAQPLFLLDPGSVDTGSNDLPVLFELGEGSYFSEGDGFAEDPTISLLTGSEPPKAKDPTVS

Take AATCTA: the binding signal is 1.15 fold enrichment (6-mer frequency, TF over GST control) with FEV; 1.12 fold enrichment (6-mer frequency, TF over GST control) with ETV5; 1.87 fold enrichment (6-mer frequency, TF over GST control) with HSF1; 1.1 fold enrichment (6-mer frequency, TF over GST control) with SPIC; 1.14 fold enrichment (6-mer frequency, TF over GST control) in the assay with ELF4; 1.07 fold enrichment (6-mer frequency, TF over GST control) with ELK4. Also, the binding signal with ETV2 is 1.09 fold enrichment (6-mer frequency, TF over GST control); in the assay with ELF3 it was 1.04 fold enrichment (6-mer frequency, TF over GST control); with CRX, 1.92 fold enrichment (6-mer frequency, TF over GST control); with ETV1, 1.21 fold enrichment (6-mer frequency, TF over GST control); with ERF it was 1.25 fold enrichment (6-mer frequency, TF over GST control); in the assay with ETV3L, 1.08 fold enrichment (6-mer frequency, TF over GST control). Besides, the binding signal with ETS2 was 1.16 fold enrichment (6-mer frequency, TF over GST control); with SPDEF it was 1.02 fold enrichment (6-mer frequency, TF over GST control); with ETV7, 1.13 fold enrichment (6-mer frequency, TF over GST control); in the assay with ELF5 it was 1.1 fold enrichment (6-mer frequency, TF over GST control); with ETV3, 1.05 fold enrichment (6-mer frequency, TF over GST control); with ETV6, 1.09 fold enrichment (6-mer frequency, TF over GST control).

The values are drawn from article PMC7862700, “An all-to-all approach to the identification of sequence-specific readers for epigenetic DNA modifications on cytosine”.
